Among the data in PubChem BioAssay (NCI) are growth values, retold here.

Compounds without any hit were thinned out: in the full panel of roughly 83,000, 20% have a hit.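 How to read the values: 0–100, growth inhibition (40 = 60% inhibited); 0, no net growth; -100 to 0, cell death (-40 = 40% of starting cells died; -100 = all dead).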 Values without a mark were called inactive. Active and inactive are the calls of the source. The calls were made as follows: active = growth percent below 10; inactive = the rest.

Test systems include RPMI-8226 leukemia; OVCAR-8 ovarian; OVCAR-5 ovarian; OVCAR-4 ovarian; SK-OV-3 ovarian; IGROV1 ovarian; OVCAR-3 ovarian; HS 578T breast; NCI/ADR-RES ovarian; T-47D breast; BT-549 breast; MDA-MB-435 melanoma; SW-620 colon; MCF7 breast; HCT-116 colon; HCC-2998 colon; KM12 colon.
Common to all, as to experiment: NCI-60 one-dose screen, 48 h (100 = growth as untreated, 0 = no growth, -100 = all killed)
Common to all, as to details: 10 µM unless noted

For the compound `C=C(C)[C@@H]1CC[C@]2(C(=O)N3CCN(C)CC3)CC[C@]3(C)[C@H](CC[C@@H]4[C@@]5(C)C/C(=C/c6ccco6)C(=O)C(C)(C)[C@@H]5CC[C@]43C)[C@@H]12`, the growth is 33.7% with RPMI-8226 leukemia; 70.7% with OVCAR-8 ovarian; 83.2% with OVCAR-5 ovarian; 71.7% with OVCAR-4 ovarian; 71.3% with SK-OV-3 ovarian; 90.1% in the test with IGROV1 ovarian. Further, the growth is 88.1% with OVCAR-3 ovarian; 66.4% in the test on HS 578T breast; 69.8% in the test with NCI/ADR-RES ovarian; 72.7% with T-47D breast; 79.5% in the test on BT-549 breast; 72.8% with MDA-MB-435 melanoma. Also, the growth with SW-620 colon was 74%; in the test on MCF7 breast, 36.1%; with HCT-116 colon it was 46.9%; in the test on HCC-2998 colon, 92.3%; in the test with KM12 colon, 72.5%.
As to `CNC(=O)c1cc(Oc2ccc3c(c2)sc2nc(-c4ccc(NC(C)=O)cc4)cn23)ccn1`, the growth in the test with RPMI-8226 leukemia was 60.3%; in the test with OVCAR-8 ovarian it was 73%; in the test with OVCAR-5 ovarian it was 90%; in the test with OVCAR-4 ovarian, 83.5%; in the test on SK-OV-3 ovarian it was 34%; with IGROV1 ovarian it was 69.2%. The growth with OVCAR-3 ovarian was 75%; in the test on HS 578T breast, 43.4%; in the test on NCI/ADR-RES ovarian, 52.1%; in the test with T-47D breast, 16.9%; in the test with BT-549 breast, 38.3%; in the test on MDA-MB-435 melanoma, 3.75% (active). For the same compound, the growth in the test with SW-620 colon was 57.2%; in the test with MCF7 breast, 55%; in the test with HCT-116 colon, 48.9%; in the test on HCC-2998 colon, 78.1%; with KM12 colon, 43.3%.
`CCOC(=O)c1ccc(Nc2ncnc3ccc(NC(=O)c4ccccc4)cc23)cc1`: the growth was 69.2% in the test on RPMI-8226 leukemia; 86.7% in the test on OVCAR-8 ovarian; 96.2% in the test with OVCAR-5 ovarian; 89.2% in the test with OVCAR-4 ovarian; 100% with SK-OV-3 ovarian; 103% in the test with IGROV1 ovarian. The growth in the test on OVCAR-3 ovarian is 94.4%; in the test with HS 578T breast, -95% (active); in the test with NCI/ADR-RES ovarian it was 86.8%; in the test on T-47D breast it was 65.6%; with BT-549 breast it was 86.5%; in the test with MDA-MB-435 melanoma, 91.1%. Moreover, the growth in the test on SW-620 colon was 96%; with MCF7 breast, 75.7%; in the test on HCT-116 colon it was 91.4%; in the test on HCC-2998 colon it was 97.3%; in the test on KM12 colon, 75.2%.
For `C=C1C(=O)O[C@H]2[C@H]1CC/C(COC(=O)CCCCCCC(=O)OC/C1=C/CC[C@@]3(C)O[C@H]3[C@H]3OC(=O)C(=C)[C@@H]3CC1)=C\CC[C@@]1(C)O[C@@H]21`, the growth was 2.81% (active) in the test on RPMI-8226 leukemia; -18.7% (active) in the test with OVCAR-8 ovarian; 61% in the test on OVCAR-5 ovarian; 42.3% with OVCAR-4 ovarian; 94.6% in the test on SK-OV-3 ovarian; 11.2% in the test with IGROV1 ovarian. Also, the growth was -3.87% (active) in the test with OVCAR-3 ovarian; 27.2% in the test with HS 578T breast; 46.6% in the test with NCI/ADR-RES ovarian; -18.1% (active) in the test on T-47D breast; 49.4% in the test on BT-549 breast; 40.4% with MDA-MB-435 melanoma. In addition, the growth was 14.8% with SW-620 colon; 14.8% in the test on MCF7 breast; -40.6% (active) in the test on HCT-116 colon; 89.3% with HCC-2998 colon; 61.5% in the test with KM12 colon.
Take `O=CN1N=C(c2ccc(F)cc2)CC1c1cccc(Nc2ccnc3cc(C(F)(F)F)ccc23)c1` (stereo unspecified): the growth was 24.6% with RPMI-8226 leukemia; 41.5% in the test on OVCAR-8 ovarian; 95.2% in the test with OVCAR-5 ovarian; 41% in the test with OVCAR-4 ovarian; 69.1% in the test with SK-OV-3 ovarian; 67.9% in the test with IGROV1 ovarian. In addition, the growth was 59.8% in the test on OVCAR-3 ovarian; 73.5% in the test on HS 578T breast; 47.4% in the test on NCI/ADR-RES ovarian; 26.4% in the test on T-47D breast; 44.3% in the test on BT-549 breast; 58.2% with MDA-MB-435 melanoma. Further, the growth was 79.1% in the test on SW-620 colon; 25.3% in the test with MCF7 breast; 41.8% with HCT-116 colon; 76.3% with HCC-2998 colon; 55.9% in the test with KM12 colon.
As to `CCCCn1c(=O)c(/C=C/C(=O)/C=C/c2cc3ccccc3n(CCCC)c2=O)cc2ccccc21`, the growth in the test with RPMI-8226 leukemia is -32.1% (active); in the test with OVCAR-8 ovarian it was -0.92% (active); with OVCAR-5 ovarian, 25.9%; in the test with OVCAR-4 ovarian, 28.5%; in the test with SK-OV-3 ovarian it was 15.6%; in the test with IGROV1 ovarian, 1.5% (active). The growth in the test on OVCAR-3 ovarian was -15.7% (active); in the test on HS 578T breast, 30%; in the test on NCI/ADR-RES ovarian it was 22.8%; with T-47D breast, 20.8%; in the test with BT-549 breast it was -54.5% (active); with MDA-MB-435 melanoma, -65.2% (active). The growth was -2.85% (active) in the test on SW-620 colon; -0.486% (active) in the test on MCF7 breast; -90.3% (active) in the test with HCT-116 colon; -92.6% (active) in the test on HCC-2998 colon; -75.8% (active) in the test on KM12 colon.
As for `O=C(O)COc1ccc2c(=O)c3sc4c(=O)c5ccccc5c(=O)c4c3c(=O)c2c1`, the growth was 43.6% with RPMI-8226 leukemia; 43.8% in the test on OVCAR-8 ovarian; -53.7% (active) in the test on OVCAR-5 ovarian; 27.8% in the test on OVCAR-4 ovarian; 88.1% in the test with SK-OV-3 ovarian; 36.6% with IGROV1 ovarian. Moreover, the growth with OVCAR-3 ovarian was 1.75% (active); in the test on HS 578T breast it was -10.1% (active); in the test with NCI/ADR-RES ovarian it was 40.8%; with T-47D breast, 74.1%; with BT-549 breast, -97% (active); with MDA-MB-435 melanoma, -88.6% (active). In addition, the growth in the test with SW-620 colon is 10.1%; in the test with MCF7 breast, -57% (active); in the test on HCT-116 colon, 24.9%; with HCC-2998 colon, -21.1% (active); in the test with KM12 colon, 51.5%.
On to `C=C(C)[C@@H]1CC[C@]2(C(=O)OCCOCCOCC[P+](c3ccccc3)(c3ccccc3)c3ccccc3)CC[C@]3(C)[C@H](CC[C@@H]4[C@@]5(C)CC[C@H](C)C(C)(C)[C@@H]5CC[C@]43C)[C@@H]12`, for which the growth in the test with RPMI-8226 leukemia is -59.3% (active); in the test with OVCAR-8 ovarian, -81.3% (active); in the test on OVCAR-5 ovarian, -72.2% (active); with OVCAR-4 ovarian, -85.6% (active); in the test with SK-OV-3 ovarian, -96.9% (active); with IGROV1 ovarian, -70.5% (active). Besides, the growth in the test on OVCAR-3 ovarian was -91.7% (active); with HS 578T breast, -39.2% (active); with NCI/ADR-RES ovarian it was -59.8% (active); with T-47D breast it was -68.5% (active); with BT-549 breast it was -93% (active); with MDA-MB-435 melanoma it was -93.7% (active). In addition, the growth in the test with SW-620 colon is -83.5% (active); in the test with MCF7 breast, -77% (active); in the test on HCT-116 colon, -88.4% (active); in the test with HCC-2998 colon, -85.5% (active); in the test with KM12 colon, -81.3% (active).
